Seven molecules from PubChem BioAssay (NCI) can be followed below.

Among the test systems are NCI-H23 lung; NCI-H226 lung; NCI-H322M lung; HOP-62 NSCLC; NCI-H460 lung; HOP-92 NSCLC; NCI-H522 lung; A549/ATCC NSCLC; 786-0 renal; DU-145 prostate; K-562 leukemia; MALME-3M melanoma; MDA-MB-231 breast; RXF 393 renal; SF-268 CNS; SF-295 CNS; SF-539 CNS; UACC-257 melanoma; M14 melanoma; COLO 205 colon.
What all share (assay): NCI-60 one-dose screen, 48 h (100 = growth as untreated, 0 = no growth, -100 = all killed)
What all share (conditions): 10 µM unless noted

Structures are written as SMILES. Compounds without any hit were thinned out: in the full panel of roughly 83,000, 20% have a hit.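 96-well plates, one dose, 48 hours. Percent growth reported; active if below 10.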 Values without a mark were called inactive. Active and inactive are the calls of the source.

With `COc1cc2cc(Oc3ccc(NC(=O)c4cc(C(F)(F)F)cc(C(F)(F)F)c4)cc3)c(C)nc2cc1OCCN1CCOCC1`, the growth in the assay with NCI-H23 lung was 66.9%; in the assay with NCI-H226 lung, 70.3%; with NCI-H322M lung it was 98%; with HOP-62 NSCLC, 88.6%; with NCI-H460 lung, 61.6%; in the assay with HOP-92 NSCLC it was 44.8%. Besides, the growth in the assay on NCI-H522 lung was 58.1%; in the assay with A549/ATCC NSCLC it was 61.4%; with 786-0 renal, 25.3%; with DU-145 prostate, 87.1%; in the assay on K-562 leukemia it was 26.5%; in the assay with MALME-3M melanoma, 69.7%. In addition, the growth was 75.7% in the assay on MDA-MB-231 breast; 1.66% (active) in the assay with RXF 393 renal; 72.6% in the assay on SF-268 CNS; 29.7% in the assay on SF-295 CNS; 59.4% with SF-539 CNS; 57.3% in the assay on UACC-257 melanoma. Also, in the assay on M14 melanoma, the growth was 60.5%.

Regarding `CNCCN(C)c1ccc(Nc2cc(NC3CC3)n3ncc(C#N)c3n2)cc1NC(C)=O`, the growth was -5.36% (active) in the assay with NCI-H23 lung; 10.6% in the assay on NCI-H226 lung; 10.5% in the assay on NCI-H322M lung; 13.4% in the assay with HOP-62 NSCLC; 8.31% (active) in the assay on NCI-H460 lung; -9.1% (active) in the assay on HOP-92 NSCLC. The growth in the assay on NCI-H522 lung is -35.4% (active); with A549/ATCC NSCLC, 12%; with 786-0 renal, 12.8%; in the assay on COLO 205 colon, 4.36% (active); in the assay with DU-145 prostate it was 17.5%; in the assay on K-562 leukemia it was 10.7%. The growth with MALME-3M melanoma is -5.08% (active); with MDA-MB-231 breast it was -6.44% (active); in the assay with RXF 393 renal, -24.5% (active); with SF-268 CNS, 7.24% (active); in the assay on SF-295 CNS it was 12%; in the assay with SF-539 CNS, 6.65% (active). Further, the growth in the assay on UACC-257 melanoma is 8.4% (active); in the assay on M14 melanoma it was -20.6% (active).

Regarding `CCOC(=O)C1=C(C)NC(C)=C(C(=O)OC(C)C)C1c1cccc(C#N)c1` (stereo not given), the growth in the assay with NCI-H23 lung was 96.7%; in the assay on NCI-H226 lung, 98.1%; in the assay with NCI-H322M lung it was 100%; in the assay on HOP-62 NSCLC it was 101%; in the assay on NCI-H460 lung, 101%; in the assay on HOP-92 NSCLC, 114%. Also, the growth with NCI-H522 lung is 92.7%; with A549/ATCC NSCLC, 100%; with 786-0 renal, 90.6%; in the assay with COLO 205 colon, 114%; in the assay with DU-145 prostate, 104%; in the assay on K-562 leukemia, 93.9%. Further, the growth is 97.2% in the assay with MALME-3M melanoma; 95.2% in the assay on MDA-MB-231 breast; 90.8% in the assay on RXF 393 renal; 96.9% with SF-268 CNS; 106% in the assay on SF-295 CNS; 104% with SF-539 CNS. For the same molecule, the growth was 104% in the assay on UACC-257 melanoma and 105% in the assay with M14 melanoma.

For `C1=CC(c2nn3c(-c4ccccc4)nnc3s2)=Cc2ccccc2O1`, the growth with NCI-H23 lung was 75.8%; in the assay with NCI-H226 lung, 31.7%; in the assay with NCI-H322M lung, 96.3%; in the assay with HOP-62 NSCLC it was 105%; with NCI-H460 lung, 87.2%; in the assay on HOP-92 NSCLC it was 55.9%. Further, the growth is 83.8% in the assay with NCI-H522 lung; 89.7% in the assay on A549/ATCC NSCLC; 91.8% in the assay with 786-0 renal; 84.8% with DU-145 prostate; 43.5% with K-562 leukemia; 74.1% in the assay with MALME-3M melanoma. For the same molecule, the growth in the assay on MDA-MB-231 breast is 78.3%; with RXF 393 renal it was 22.7%; in the assay on SF-268 CNS it was 77.8%; in the assay on SF-295 CNS, 97.9%; in the assay with SF-539 CNS, 71.7%; in the assay with UACC-257 melanoma it was 67.8%. In addition, the growth in the assay with M14 melanoma is 65%.

For `COc1ccc(C(=NNS(=O)(=O)c2ccc(C)cc2)c2ccccc2)cc1OC`, the growth in the assay with NCI-H23 lung is 99.5%; in the assay with NCI-H226 lung, 99.5%; with NCI-H322M lung, 92.9%; with HOP-62 NSCLC it was 102%; in the assay with NCI-H460 lung, 105%; with HOP-92 NSCLC, 90.4%. Moreover, the growth with NCI-H522 lung is 92.4%; in the assay on A549/ATCC NSCLC, 96.1%; in the assay on 786-0 renal, 99.1%; with DU-145 prostate, 103%; with K-562 leukemia it was 94.3%; in the assay with MALME-3M melanoma, 87.7%. Further, the growth was 91.2% in the assay with MDA-MB-231 breast; 105% in the assay on RXF 393 renal; 95.5% in the assay on SF-268 CNS; 87.7% in the assay with SF-295 CNS; 105% in the assay with SF-539 CNS; 96.5% in the assay with UACC-257 melanoma. Further, the growth with M14 melanoma is 102%.

In the case of `COc1cc2c3c(cc4c5c(ccc4c3c1OC)OCO5)N(CCN(C)C)C2=O`, the growth was -17.8% (active) in the assay with NCI-H23 lung; -58.8% (active) in the assay with NCI-H226 lung; 0.11% (active) in the assay on NCI-H322M lung; 6.73% (active) in the assay on HOP-62 NSCLC; -20.5% (active) with NCI-H460 lung; -9.11% (active) with HOP-92 NSCLC. Further, the growth was -6.46% (active) in the assay on NCI-H522 lung; 0.384% (active) with A549/ATCC NSCLC; -16.2% (active) in the assay on 786-0 renal; 0.415% (active) in the assay with DU-145 prostate; 1.42% (active) with K-562 leukemia; -79.8% (active) with MALME-3M melanoma. Moreover, the growth is -1.13% (active) in the assay with MDA-MB-231 breast; -88.5% (active) in the assay on RXF 393 renal; 5.2% (active) with SF-268 CNS; -16.8% (active) in the assay on SF-295 CNS; -58.4% (active) in the assay on SF-539 CNS; -32.9% (active) in the assay with UACC-257 melanoma. Moreover, the growth in the assay on M14 melanoma was -54.5% (active).

Turning to `O=C1C(N2CCN(c3ccccc3)CC2)=C(Cl)C(=O)c2ncccc21`, the growth in the assay on NCI-H23 lung was 46.3%; in the assay on NCI-H226 lung, 91.3%; with NCI-H322M lung, 95.2%; in the assay with HOP-62 NSCLC, 63.9%; in the assay with NCI-H460 lung, 38.7%; in the assay with HOP-92 NSCLC, 128%. Also, the growth is -16.2% (active) in the assay with NCI-H522 lung; 91.5% in the assay with A549/ATCC NSCLC; 105% in the assay on 786-0 renal; 45.7% in the assay on DU-145 prostate; 6.19% (active) in the assay with K-562 leukemia; -1.87% (active) in the assay on MALME-3M melanoma. The growth was 75.3% in the assay with MDA-MB-231 breast; 27.8% in the assay with RXF 393 renal; 79.4% in the assay with SF-268 CNS; 103% in the assay with SF-295 CNS; 81.2% in the assay on SF-539 CNS; 55.4% in the assay on UACC-257 melanoma. In addition, the growth in the assay with M14 melanoma was 69.6%.
